Where “and” joins values, the source holds several entries; their conditions need not be identical. Equal entries are not always repeated. About 5,000 (1.4%) of roughly 360,000 compounds were called active.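 How the source made its calls: active means inhibition of 50% or more, scaled per plate between neutral and stimulator controls; inactive means the rest.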 The sample as a whole holds a higher share of actives than the screen did. More than one record can exist for a structure, and the calls need not agree.
assay: blockers of Ca2+-induced mitochondrial swelling – biochemical, isolated mouse mitochondria, absorbance, primary screen (AID 602449); conditions: 30 min, at 10 µM, stronger effect = higher value;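 further: 0% = DMSO wells given calcium and 100% = 1 mM EGTA wells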

inhibition, 14.7% (inactive) and 55.4% (active):
COc1ccc(-c2nc3cc(C)ccn3c2NC2CCCCC2)cc1SC1CCCCC1

inhibition, active:
S=C(NCc1ccc(Cl)cc1)NC12CC3CC(CC(C3)C1)C2 96.8%, CC1=C/C(=N\OS(=O)(=O)c2ccccc2)C=CC1=O 103%, COc1cc2c3c(c1)/C(=C1/SC(=S)NC1=O)C(=O)N3C(C)(C)C=C2C 91.4%, Cc1ccc(NC(=O)Nc2cc(-c3ccccc3)nn2C)cc1Cl 83.1%, O=c1c2ccccc2nc2n1C(CSCc1cccc(C(F)(F)F)c1)CS2 (stereo not drawn) 54%, O=C(/C=C(O)/C=C/c1ccc(O)cc1)/C=C/c1ccc(O)cc1 75.2%, CCc1cc2c(NC3CCCC3)ncnc2s1 87.6%, CCCCCCc1cc2cc(-c3nnc(-c4ccccc4)o3)c(=O)oc2cc1O 96.2%, O=C(Nc1ccc(C2CC2(Cl)Cl)cc1)c1cccc([N+](=O)[O-])c1 (stereo not drawn) 77.1%, CC(=O)c1ccc(NC(=O)Nc2ccc([N+](=O)[O-])cc2C)cc1 94.4%, Clc1ccc(-c2cc(C3CCNCC3)[nH]n2)c(Cl)c1 76.8%, Cc1oc2c(F)c(F)c(F)c(F)c2c1S(=O)(=O)Nc1cccc(C(F)(F)F)c1 83.3%, O=C(NCCCN1CCN(c2ccc(F)cc2)CC1)Nc1ccc([N+](=O)[O-])cc1 90.9%, Cc1ccc(C)c(NC(=S)NNC(=S)Nc2ccc(C(C)C)cc2)c1 93.7%, CC(C)(C)c1ccc(SCCc2ccncc2)cc1 105%, COc1ccc(/C=C(/CC(=O)Nc2ccc(C)cc2)c2nc3ccccc3s2)cc1 52.2%

inhibition, inactive:
C/C(=N/NC(=O)c1cc(Cl)ccc1O)C12CC3CC(CC(C3)C1)C2 9.3%, C/C(=N/NC(=O)C1COc2ccccc2O1)c1ccco1 (stereo not drawn) 0.4%, COC(=O)C(Cc1c[nH]c2ccccc12)NC(=O)CCNC(=O)c1ccco1 (stereo not drawn) -1%, CN(Cc1nc2ccccc2c(=O)[nH]1)Cc1cc(=O)oc2ccc3ccccc3c12 -0.3%, CCCCn1c(N)c(N(CC(C)C)C(=O)c2ccc(Br)o2)c(=O)[nH]c1=O -1.5%, COc1ccccc1C1C(C#N)=C(N)Oc2c1c(-c1ccccc1)nn2-c1ccccc1 (stereo not drawn) 43.7%, COc1cc(SC)ccc1C(=O)Nc1nc(C)cs1 0.2%, COc1cccc(NC(=O)COc2cc(C)cc3oc(=O)cc(C)c23)c1 0.4%, Cc1nc(SCC(=O)NC2CCCCC2C)c(C#N)c(C)c1C (stereo not drawn) 0.8%, OC(C#CCN1CCOCC1)(c1ccccc1)C1CCCCC1 (stereo not drawn) -2.4%, COc1cc(/C=N/N=C(\N)c2nonc2N)cc(OC)c1OC -1.6%, CCN(CC)S(=O)(=O)c1ccc(N(C)CCc2ccc(OC)c(OC)c2)nc1 -2%, Cc1cccc(NC(=S)NCc2ccc3[nH]c4c(c3c2)CCCC4)c1 1%, CS(=O)(=O)c1ccccc1C(=O)Nc1ccc2sccc2c1 -0.4%, COCCNC(=S)N1CCC(NC(=O)C23CC4CC(CC(C4)C2)C3)CC1 -2.3%, O=C(Nc1nnc(C2COc3ccccc3O2)o1)c1ccc(F)cc1 (stereo not drawn) -3%, Cc1c(NC(=S)Nc2ccccc2)c(=O)n(-c2ccccc2)n1C 0.8%, COc1ccc(-c2onc(C)c2-c2ccc3c(c2)OCCO3)c(O)c1 3.2%, COc1ccc(-c2nc3cnccn3c2NC2CCCCC2)cc1-c1cccc(Cl)c1 2% and -0.2%, CCc1cccc(NC(=O)COC(=O)c2cc(=O)c3ccccc3o2)c1 0.9%, COc1ccccc1NC(=O)CCSc1nnc(-c2ccc(O)cc2)o1 -1.6%, COc1ccc(OC)c(C(=O)NC2CCCc3c2cnn3-c2cc(C)cc(C)c2)c1 (stereo not drawn) 1.5%, O=C(COC(=O)c1cnccn1)Nc1ccc(Cl)cc1C(F)(F)F -0.1%, COc1ccccc1C(=O)Nc1ccc(Nc2ccccc2)cc1 0.9%, CCCCCc1c(-c2cccc(Br)c2)ncn1CCc1ccccc1OC 1.3%, Cc1cc(C(=O)OCC(=O)NCc2ccco2)c(C)n1-c1ccccc1 -0.8%, CCCC1=Nc2cc(C(=O)NCCN3CCCC3)ccc2Sc2ccccc21 -1.2%, CN(NS(=O)(=O)c1cccs1)c1ncc(C(F)(F)F)cc1Cl 2.5%, Cc1ccc(C)c(S(=O)(=O)n2cnc3ccccc32)c1 -3.1%, CC(=O)c1c(C)[nH]c(C(=O)Nc2cc(S(=O)(=O)N(C)C)ccc2C)c1C -1.8%, COc1ccc(C(=O)NC2CC(C)(C)Cc3c2cnn3-c2ccccc2C)o1 (stereo not drawn) -1.2%, CCc1nc2c(OCCOc3ccc(F)cc3)cccn2c1N(C)C(=O)c1ccccc1F 0.6%, O=C(Cn1nc(Cc2cccnc2)c2ccccc2c1=O)NCC1COc2ccccc2O1 (stereo not drawn) -1.9%, CCC(C)N(C(=O)Cn1nc(C)c([N+](=O)[O-])c1C)C1CCS(=O)(=O)C1 (stereo not drawn) 0.4%, Cc1c(Cl)cccc1NC(=O)[C@@]1(CC(=O)O)CC(/C=C/c2ccccc2)=NO1 -0.3%, Cc1[nH]c2ccccc2c1-c1ccc(Cl)nn1 -1%, O=C(OC(C(=O)NC1CCCC1)c1ccc(F)cc1)c1ccno1 (stereo not drawn) -3.3%, Cc1c(C(=O)NCC2CC2)sc(=O)n1Cc1cccc(F)c1 -2.3%, Cc1c(NC(=S)NC(=O)CCc2ccccc2)c(=O)n(-c2ccccc2)n1C 0.3%, CC1(C(=O)NNC(=S)NCC2CCCO2)CC1(Cl)Cl (stereo not drawn) -1.4%, O=C1CC(c2c(F)cccc2Cl)C(n2cncn2)C(O)=C1C1NCCc2ccccc21 (stereo not drawn) 5.6%, O=C(NC(Cc1c[nH]c2ccccc12)C(=O)O)/C(=C/c1ccco1)NC(=O)c1ccccc1 (stereo not drawn) -1%, Cc1nn(-c2ccccc2)c2c1c(C)c(CCC(=O)NCC1CCCO1)c(=O)n2C (stereo not drawn) 1.8%, COc1cccc(NC(=O)CN(C)C(=O)CSC(=S)N2CCCC2)c1 -0.1%, CC1=C(C(=O)N2CCOCC2)CC(CC(=O)NCc2cccc3ccccc23)C(=O)N1CCC1=CCCCC1 (stereo not drawn) -2.5%, CCN(Cc1ccncc1)C(=O)CCc1ccccc1 4%, CCOC(=O)C1CCCN(S(=O)(=O)c2ccc(-n3cnnn3)c(C)c2)C1 (stereo not drawn) 0.9%, Cn1c2c(c(=O)n(C)c1=O)C(c1cccc(F)c1)C(C#N)=C(N)O2 (stereo not drawn) 1.8%, COCCn1c(SCC(=O)Nc2cc(OC)ccc2OC)nc2c(c1=O)SC(C)C2 (stereo not drawn) 1.2%, CCc1cc(C(=O)OC)c(NC(=O)CC2Sc3ccc(C(F)(F)F)cc3NC2=O)s1 (stereo not drawn) 3.8%, CSc1nsc(SCC(=O)Nc2cc(C(=O)O)ccc2C)n1 -0.5%, COc1cc(OC)cc(C(=O)NC(=S)N2CCN(c3ccc(C(F)(F)F)cc3[N+](=O)[O-])CC2)c1 0.6%, Cc1noc(C)c1S(=O)(=O)Nc1ccc(C(=O)N2CCN(c3ccc(F)cc3)CC2)cc1 -2%, CC(=O)c1c(C)[nH]c(C(=O)OCC(=O)Nc2c(C)cccc2C)c1C 1.5%, CCOC(=O)NC(C(F)(F)F)(C(F)(F)F)P(=O)(c1ccccc1)c1ccccc1 -3.1%, CN(c1ccccc1)S(=O)(=O)c1cccc(NC(=O)Cc2c(F)cccc2Cl)c1 18.1%, CCc1nc2c(OCc3ccc(Cl)cc3Cl)cccn2c1N(C)C(=O)C(C)C -3.5%, Cc1ccc(C)c(N2CCN(C(=O)Cn3ncn4cccc4c3=O)CC2)c1 0.1%, O=C1CCCc2nn(-c3ccccc3)nc21 0.8%, CCOC(=O)c1cnc(Nc2nc3ccccc3o2)nc1CSC(=S)N1CCCCC1 1.4%, O=S(=O)(Nc1ccccc1Br)c1cccs1 1.3%, CC(NC(=O)COC(=O)c1ccc2ccccc2n1)c1ccccc1 (stereo not drawn) -0.2%, COc1ccc(NC(=O)CN(C)C(=O)c2ccc(NC3CC3)c([N+](=O)[O-])c2)cc1 0.5%, O=C(c1ccncc1)N1CCN(S(=O)(=O)c2cccc([N+](=O)[O-])c2)CC1 -0.5%, COC(=O)[C@@]1(Cc2ccc(F)cc2)[C@H]2c3cc(C(=O)N(C)C)n(CCc4c[nH]c5ccc(OC)cc45)c3C[C@H]2CN1C(=O)c1ccccc1 -3.6%, Cc1ccc(CS(=O)(=O)CCC(=O)NC2CC2)cc1 -1.1%, O=C(NCc1ccncc1)C1CCN(C(=O)c2cccc(Cl)c2)CC1 0.5%, CC1CCCCC12NC(=O)N(CC(=O)OCC(=O)NCc1ccc(F)cc1)C2=O (stereo not drawn) -0.2%, Cc1ccc(NC(=O)c2ccc(Oc3ncccn3)cc2)cc1 0.4%, COc1ccc(N2CCN(CCCNC(=O)C3CCN(S(=O)(=O)N4CCOCC4)CC3)CC2)cc1 -2.8%, O=C(NNC(=O)c1ccc(-c2ccccc2)cc1)Nc1ccccc1 2.8%, COC(=O)[C@@H](Cc1ccccc1)NC(=O)NCCc1ccccc1 0.6%, CSCc1cc(N(C)C)nc(SCc2ccc(Cl)cc2Cl)n1 1.1%, N#Cc1c(NC(=O)CCCl)sc2c1CCCCC2 0.2%, CCOC(=O)C1C(=O)OC2(CCCC2)C1C(=O)OCC (stereo not drawn) -1.2%, CCC1=C(OC(=O)N(CC)CC)N2C(=O)OC(=NCCc3c[nH]c4ccccc34)[C@]2(C)[C@H]2C1=CC[C@H]1C(=O)N(CC)C(=O)[C@H]12 0%

— PubChem BioAssay AID602449 (Sanford-Burnham Center for Chemical Genomics, 2012)
